The list is not random: actives were taken first. Their share in the collection is about 2%.
Beta2AR agonist: human beta-2 adrenergic receptor agonism by FAP | Am2.2-beta2AR cells, FAP receptor internalization, flow cytometry | P07550 | 340,000 tested, 0.43% active | response, % (no concentration beside the values);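 active = response above a set limit, near 3 SD of response in nonfluorescent compounds, cut at about 42% in these data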
NOD2-RIPK2 inh: blocks binding of human NOD2 to RIPK2; 360,000 tested, 0.38% active; CHO BLA complementation NOD2-RIPK2, CCF4 ratio; inhibition, % at 4.98 µM; O43353; in the data active = inhibition above about 21%;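 also: 0% = vehicle only and 100% = reference blocker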
Granule exo inh: lytic granule exocytosis inhibition. TALL-104 LAMP-1 surface exposure, flow cytometry; cells stimulated with thapsigargin and PMA. 360,000 tested, 0.66% active. AID 651702. inhibition, % at 10 µM;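 active = inhibition above about 55%, limit read from the data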
ABHD5 PLIN5 PPI: inhibitors of human ABHD5-perilipin-5 interaction; Split G. princeps luciferase complementation, luminescence, 4 h; inhibition, % at 4 µM; 360,000 tested, 0.78% active; AID 602281;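 active = inhibition above the mean inhibition across every tested compound plus 3 SD, cut at about 22% in these data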;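 also: 0% = DMSO only wells and the 100% control is not disclosed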
Target sequence (Q00G26 whole entry, looked up): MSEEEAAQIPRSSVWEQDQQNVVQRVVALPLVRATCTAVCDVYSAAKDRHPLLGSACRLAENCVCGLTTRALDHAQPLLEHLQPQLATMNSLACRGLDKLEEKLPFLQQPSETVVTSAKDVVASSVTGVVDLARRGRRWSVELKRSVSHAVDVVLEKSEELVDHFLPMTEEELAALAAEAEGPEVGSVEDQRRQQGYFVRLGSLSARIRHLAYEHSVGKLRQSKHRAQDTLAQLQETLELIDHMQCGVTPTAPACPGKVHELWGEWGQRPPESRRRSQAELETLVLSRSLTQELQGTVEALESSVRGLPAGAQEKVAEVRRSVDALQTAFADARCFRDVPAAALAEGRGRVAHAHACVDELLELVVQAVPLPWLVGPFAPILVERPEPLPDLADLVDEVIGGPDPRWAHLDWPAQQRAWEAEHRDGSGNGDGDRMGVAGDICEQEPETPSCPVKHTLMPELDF
Target sequence (Q8WTS1 whole entry, looked up): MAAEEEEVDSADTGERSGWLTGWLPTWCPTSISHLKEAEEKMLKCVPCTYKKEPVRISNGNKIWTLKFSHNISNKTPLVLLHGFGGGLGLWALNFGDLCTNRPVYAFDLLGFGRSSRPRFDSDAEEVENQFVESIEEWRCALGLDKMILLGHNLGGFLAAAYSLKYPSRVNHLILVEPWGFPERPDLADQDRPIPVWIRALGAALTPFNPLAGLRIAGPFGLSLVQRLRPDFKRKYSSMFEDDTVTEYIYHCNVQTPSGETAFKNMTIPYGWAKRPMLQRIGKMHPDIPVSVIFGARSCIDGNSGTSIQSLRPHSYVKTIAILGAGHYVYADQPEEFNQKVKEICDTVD
TLR4 MyD88 comp: inhibitors of human TLR4-MyD88 binding; O00206+Q99836; HeLa CL3-4 TLR4/MyD88 BLA complementation, FRET ratio; inhibition, % at 8.4 µM; 200,000 tested, 0.18% active; AID 861; in the data active = inhibition above about 25%;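 also: 0% = vehicle and 100% = reference inhibitor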
TLR9-MyD88 block: blocks human TLR9 binding to MyD88 | Q9NR96+Q99836 | CHO BLA complementation TLR9-MyD88, CCF4 FRET ratio | inhibition, % at 4.98 µM | 340,000 tested, 0.21% active;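 active = inhibition above the mean over all tested compounds plus 3 SD, cut at about 21% in these data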;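 also: 0% = DMSO only wells and 100% = clavulanate BLA inhibitor control wells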
Exocytosis CP01: lytic granule exocytosis inhibition. shares compounds with Granule exo inh. TALL-104 cells, LAMP-1 externalization, flow cytometry; stimulated with PMA plus thapsigargin. inhibition, % at 10 µM. 1,500 tested, 11% active. AID 651954; in the data active = inhibition above about 60%;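 also: 0% = stimulated vehicle wells and 100% = unstimulated wells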
* hit, by the source's call.

COc1ccc(Cl)cc1S(=O)(=O)N(C)CC(=O)N1CCCC1 was read as Beta2AR agonist -1, NOD2-RIPK2 inh -8, Granule exo inh -9, ABHD5 PLIN5 PPI 6 and TLR9-MyD88 block 1.
O=C(CC(Nc1cccc(Cl)c1Cl)C(=O)OCC(=O)c1cccs1)c1ccccc1 (configuration not stated) was read as Beta2AR agonist 2, NOD2-RIPK2 inh -2, Granule exo inh 0, ABHD5 PLIN5 PPI 14, TLR4 MyD88 comp 6 and TLR9-MyD88 block -2.
`N#C/C(=C\c1cccc([N+](=O)[O-])c1)C(=O)Nc1cccnc1` gave Beta2AR agonist 2, NOD2-RIPK2 inh 7, Granule exo inh -2, ABHD5 PLIN5 PPI -6, TLR4 MyD88 comp -17 and TLR9-MyD88 block -2.
For CN1CCN(C(=O)C[C@H]2CC[C@H]3[C@@H](COC[C@@H](O)CN3C(=O)C3CCCC3)O2)CC1 the results were NOD2-RIPK2 inh -8, Granule exo inh 7 and ABHD5 PLIN5 PPI -3.
`Cc1c(C(=O)Nc2ccc(Br)cc2)cnn1C` gave Beta2AR agonist 0, NOD2-RIPK2 inh 3, Granule exo inh -2, ABHD5 PLIN5 PPI 1, TLR4 MyD88 comp 1 and TLR9-MyD88 block -3.
Screening COc1ccc(-c2cc(CNc3nc(NCc4ccccc4OC)nc4ccsc34)on2)cc1 returned NOD2-RIPK2 inh -1, Granule exo inh 66*, ABHD5 PLIN5 PPI 10 and Exocytosis CP01 52.
For COc1ccc(NC(=O)c2c(N)no[n+]2[O-])cc1 the results were Beta2AR agonist 4, NOD2-RIPK2 inh 3, Granule exo inh 1, ABHD5 PLIN5 PPI -1, TLR4 MyD88 comp 0 and TLR9-MyD88 block -6.
For CN(C)/C=C1/N=C(c2ccccc2)OC1=O the results were Beta2AR agonist -3, NOD2-RIPK2 inh -14, Granule exo inh -2, ABHD5 PLIN5 PPI 6, TLR4 MyD88 comp 2 and TLR9-MyD88 block 3.
Screening CCOc1ccc2[nH]c3c(N4CCc5ccccc5C4)ncnc3c2c1 returned Beta2AR agonist 28, NOD2-RIPK2 inh 3, Granule exo inh 97*, ABHD5 PLIN5 PPI 16 and Exocytosis CP01 98*.
CN(Cc1ccccc1)c1ncnc2sccc12 was read as Beta2AR agonist -3, NOD2-RIPK2 inh -4, Granule exo inh 57*, ABHD5 PLIN5 PPI 7, TLR9-MyD88 block 3 and Exocytosis CP01 -3.
For COC(=O)C[C@@H]1CC[C@@H](NS(=O)(=O)c2cccc(OC)c2)[C@@H](CO)O1 the results were NOD2-RIPK2 inh -12, Granule exo inh -5 and ABHD5 PLIN5 PPI 5.
`Cc1ccccc1NC(=O)Cc1nc(COC(=O)c2ccc(NC(N)=O)cc2)cs1` gave Beta2AR agonist 8, NOD2-RIPK2 inh -9, Granule exo inh 51, ABHD5 PLIN5 PPI 4 and TLR9-MyD88 block -3.
O=C(NC1CCCC1)C1C(c2ccc(C(F)(F)F)cc2)=Nc2ccccc2N1C(=O)c1ccccc1 (configuration not stated) was read as NOD2-RIPK2 inh 5, Granule exo inh -1 and ABHD5 PLIN5 PPI -6.
For Cc1ccc(C(=O)c2ccccc2C(=O)OCC(=O)NCCc2ccc(Cl)cc2Cl)cc1 the results were Beta2AR agonist 0, NOD2-RIPK2 inh -4, Granule exo inh 8, ABHD5 PLIN5 PPI 6, TLR4 MyD88 comp -1 and TLR9-MyD88 block 2.
CCCc1nc2ccccc2n1C(C(=O)NC(C)(C)C)C1CC1 (configuration not stated) was read as NOD2-RIPK2 inh 2, Granule exo inh -7 and ABHD5 PLIN5 PPI 3.
`COCCNC(=S)N(CCc1c(C)[nH]c2ccc(F)cc12)Cc1ccc(C)cc1` gave Beta2AR agonist 1, NOD2-RIPK2 inh -17, Granule exo inh 77*, ABHD5 PLIN5 PPI -5, TLR9-MyD88 block -1 and Exocytosis CP01 23.
Screening OCCCNc1ncnc2oc(-c3ccccc3)c(-c3ccccc3)c12 returned Beta2AR agonist 20, NOD2-RIPK2 inh -3, Granule exo inh 66*, ABHD5 PLIN5 PPI 8, TLR9-MyD88 block 4 and Exocytosis CP01 -6.
`COC1=CC(=O)c2c(ccc3ncnc(N)c23)C1=O` gave Beta2AR agonist -29, NOD2-RIPK2 inh -7, Granule exo inh 88*, ABHD5 PLIN5 PPI 55*, TLR9-MyD88 block 2 and Exocytosis CP01 14.
`Cc1noc(C)c1S(=O)(=O)NC(=O)C1(C)CCN1C(=O)c1ccc(C2CCCCC2)cc1` (configuration not stated) gave NOD2-RIPK2 inh -9, Granule exo inh 0 and ABHD5 PLIN5 PPI 2.
CCOc1ccc(NC(=O)Cn2c(=O)n(CCCC(=O)NC3CCN(Cc4ccccc4)CC3)c(=O)c3ccccc32)cc1 was read as Beta2AR agonist 3, NOD2-RIPK2 inh 2, Granule exo inh 61*, ABHD5 PLIN5 PPI 4, TLR9-MyD88 block -2 and Exocytosis CP01 -10.
For Cc1ccc(NC(=O)CN2C(=O)NC3(CCCc4ccccc43)C2=O)c([N+](=O)[O-])c1 (configuration not stated) the results were Beta2AR agonist -7, NOD2-RIPK2 inh 9, Granule exo inh -1, ABHD5 PLIN5 PPI -3 and TLR9-MyD88 block 8.
`COc1ccccc1Cc1c(-c2ccco2)nc2c3ccccc3ccn12` gave NOD2-RIPK2 inh -4, Granule exo inh 76*, ABHD5 PLIN5 PPI 9 and Exocytosis CP01 -3.
`COc1ccccc1N1CCN(CC(=O)NCC2CCCO2)CC1` (configuration not stated) gave Beta2AR agonist 7, NOD2-RIPK2 inh -6, Granule exo inh 58*, ABHD5 PLIN5 PPI 5, TLR4 MyD88 comp 9, TLR9-MyD88 block 1 and Exocytosis CP01 -13.
Screening COc1cc(CN2CCC(C(=O)NCCC(C)C)CC2)ccc1OCc1ccccc1 returned Beta2AR agonist -8, NOD2-RIPK2 inh -1, Granule exo inh 63*, ABHD5 PLIN5 PPI 1, TLR9-MyD88 block -16 and Exocytosis CP01 -12.
Screening CCCCCc1c(-c2ccccc2OC)ncn1CCc1ccccc1OC returned NOD2-RIPK2 inh 14, Granule exo inh 68*, ABHD5 PLIN5 PPI 4 and Exocytosis CP01 39.
COc1cc2nc(Nc3ccc(F)cc3)nc(N)c2cc1OC was read as Beta2AR agonist 5, NOD2-RIPK2 inh 11, Granule exo inh 65*, ABHD5 PLIN5 PPI -2, TLR9-MyD88 block -8 and Exocytosis CP01 -11.
